# Measured values from PubChem BioAssay (NCATS).
# Inconclusive results are not listed. Activity calls are given as the source filed them. Calls follow the shape of the dose curve; as a rule, active = well fitted cell-killing curve with a large enough effect; inconclusive = small, poorly fitted or top-dose-only effect; inactive = flat fitted curve, though single readings scatter. Bridge positions count the residues as written; N and C are the ends. Square brackets hold non-standard residues; d marks the D form. Side chains are listed from the residue outwards. Peptide text beside a SMILES is read from it. * marks the point of attachment. Phg(4-OMe) = COc1ccc([C@H](N)C(=O)O)cc1; d(aIle) = CC[C@H](C)[C@@H](N)C(=O)O; d(aThr) = C[C@@H](O)[C@@H](N)C(=O)O; NMeF = CN[C@@H](Cc1ccccc1)C(=O)O; Isobutyryl = CC(C)C(=O)*
# Assay: U-118MG Cancer Cell Toxicity qHTS against the NCATS CANVASS Library (AID 1347351)
# Settings: U-118MG viability, CellTiter-Glo luminescence, 72 h; series mostly up to 38.3 µM; activity change, negative = cytotoxicity: at the top concentration; outcome: at the top concentration
# Source text: Natural products and their derivatives continue to be wellsprings of nascent therapeutic potential. However, many laboratories have limited resources for biological evaluation, leaving their previously isolated or synthesized compounds largely or completely untested. To address this issue, the Canvass library of natural products was assembled (https://tripod.nih.gov/canvass), in collaboration with academic and industry researchers, for quantitative high-throughput screening (qHTS) across a diverse set of cell-based and biochemical assays. The pure (>85% purity by liquid chromatography/mass spectrometry [LC/MS]) Canvass library of 346 natural products were submitted by 45 academic laboratories and companies around the world. We collected pure natural products to circumvent deconvolution and structure elucidation due to time and resource limitations. The library was formatted into 1536-well plates and evaluated in 50 qHTS (in an 11-pnt concentration series) bioassays with broad scope of disease-relevant mechanisms. The resulting data set from 50 different assays was then systematically analyzed to identify overall trends and specific natural products with interesting biological activities. Reported herein are the results of each individual qHTS and their corresponding assay protocol. National Center for Advancing Translational Sciences (NCATS), Rockville, MD National Institute of Health (NIH), Bethesda, Maryland
# Cancer Cell Toxicity protocol for cell lines COV-362, OV-KATE, OV-SAHO, UWB1.289, UWB1.289-WTBRCA1, HEK-293, HPAF-II, Panc-1005, SW1088, or U-118MG. 1. In a 1536 well, white solid bottom tissue culture plates (Corning 7494), corresponding cells (COV-362, OV-KATE, OV-SAHO, UWB1.289, UWB1.289-WTBRCA1, HEK-293, HPAF-II, Panc-1005, SW1088, or U-118MG) were dispensed in each well at a final concentration of 1000 cells / well (6uL volume) using the Multidrop Combi (Thermo Fisher Scientific) dispenser. 2. The plates were incubated for 4 hours at 37 degrees C/5% CO2/95% Rh. 3. Compounds were pin transferred (~23nL volume) via Wako Pin-tool (Wako Automation, Richmond VA) equipped with a 1536 pin head. The assay plates were treated with compounds in an 11-pnt concentration series with a final concentration range of […] to 85uM. 4. Bortezomib was used as a single dose control (0.5mM column 4, rows 1 - 32) at a final concentration of 1.9uM and as a 16pnt titration (1mM; 1:2 dilution; 16-points; n = 2; column 3, rows 1 - 32) with final concentration range of 0.1nM - 3.8uM. 5. The assay plates were incubated for 72 hours at 37 degrees C/5% CO2/95% Rh. 6. 3uL CellTiter-Glo detection reagent was then added to the plates (columns 2 - 48, rows 1 - 32) and incubated at room temperature for additional 15min. 7. Luminescence signal was acquired via the ViewLux plate reader (PerkinElmer) using a clear filter, 2 second exposure and 2x binning settings.
# % is scaled to controls: 0 for no effect and ±100 for the full control effect; potency is read from the fitted curve at half-maximal effect.
Compound,"activity change, negative = cytotoxicity",Potency,outcome
O=C1c2c(O)cc(O)cc2OC(c2ccc(O)cc2)C1O (stereo not given),-6.47% (inactive),–,–
O=Cc1ccc2n1C[C@]1(C[C@H](O)[C@@H](CO)O1)OC2,-6.08% (inactive),–,–
C[C@@]12CCC[C@@](C)(C(=O)O)[C@H]1CC[C@@]13C[C@@H](CC[C@H]12)[C@](C)(O)C3,-7.3% (inactive),–,–
C/C(=C\[C@@H](C)CC/C=C/CC/C=C/C(=O)O)[C@H](O)[C@H](C)C(=O)CCCC1CC(=O)NC(=O)C1,1.43% (inactive),–,–
CO[C@@H]1[C@H](O)[C@@H](C)O[C@@H](OC[C@@H]2C(C)OC(=O)/C=C/[C@H](C)C(O[C@@H]3O[C@H](C)CC4(OC(=O)O[C@@H]4C)C3O)[C@@H](C)CC(C)C(=O)/C=C/[C@H]3OC23)[C@@H]1OC (stereo not given in full),–,16.8 µM (active),–
O=C1OC(CCO)c2cccc(O)c21 (stereo not given),4.41% (inactive),–,–
CCC(=O)CCCCC[C@@H]1NC(=O)[C@H]2CCCCN2C(=O)[C@H](C(C)C)NC(=O)[C@H](Cc2cn(OC)c3ccccc23)NC1=O,–,3.75 µM (active),–
C=C[C@@]1(C)CC[C@@H]([C@H](C)C(=O)/C=C/C(C)(C)O)O1,-27.4% (inactive),–,–
C=CC(CCCCC)C1C(=O)NC(=O)C1C(=O)C1C2C(C)CC(C(=O)O)CC2CC1(O)C(=O)/C=C/C (stereo not given),1.84% (inactive),–,–
CCCc1c2c([nH]c(=O)c1C)C(=O)c1[nH]c(=O)c(C)c(CCC)c1C2=O,-16.3% (inactive),–,–
C/C=C1/CN2C3CC1C1C=CC(=O)N4c5ccccc5[C@@]3(C[C@@H]2C2=C[C@H]3C5CC6N(CC[C@@]67c6ccccc6N(C2=O)[C@@H]37)C/C5=C/C)[C@H]14 (stereo not given in full),–,11.9 µM (active),–
C[C@H]1C=C[C@H]2CCCC[C@@H]2[C@H]1C(=O)[C@H]1CC2=C(C(=O)O)CCN2C1=O,-0.471% (inactive),–,–
CO[C@H]1[C@@H](OC(=O)/C(C)=C\[C@@H]2O[C@@H]2[C@H]2O[C@H]2C)[C@H](O)[C@H](OCC23C[C@@H]4[C@H](C)CC[C@H]4C4(C=O)CC2C=C(C(C)C)C34C(=O)O)O[C@@H]1C (stereo not given in full),–,–,inactive
C[C@@]12CCC[C@@](C)(C(=O)OP(=O)(O)OC[C@H]3O[C@@H](n4cnc5c(N)ncnc54)[C@H](O)[C@@H]3O)[C@H]1C[C@@H](O)[C@@]13C[C@@H](CC[C@@H]21)[C@](C)(O)C3,–,–,inactive
CN1CC[C@]2(c3cccc4c3N[C@H]3N(C)CC[C@@]43[C@]34CCN(C)[C@H]3Nc3ccccc34)c3ccccc3N[C@H]12,–,7.49 µM (active),–
COc1ccc([C@@H]2c3cc4c(cc3C(=O)C(C)C2C)OCO4)cc1OC (stereo not given in full),–,–,inactive
CN1CC[C@@]23c4ccccc4N[C@@H]1[C@@]21CCN(C)[C@@H]3Nc2ccccc21,-2.06% (inactive),–,–
C/C(=C\[C@@H](C)CC/C=C/CC/C=C/C(=O)O)[C@@H](O)[C@H](C)C(=O)CCCC1CC(=O)NC(=O)C1,-13% (inactive),–,–
C=C(Cl)[C@](Cl)(CBr)CC[C@@H](Br)C(C)(C)Cl,–,8.41 µM (active),–
Cc1occ2c1C(=O)c1c(cc(O)c(O)c1O)C2=O,–,13.3 µM (active),–

Compound,"activity change, negative = cytotoxicity",Potency,outcome
CC(=O)c1c(C)cc2c(c1O)C(=O)c1c(O)cc(O)cc1C2=O,-0.806% (inactive),–,–
COc1cc2c(cc1OC)[C@@H](c1ccc3c(c1)OCO3)C(C)C(C)C2=O (stereo not given in full),-22% (inactive),–,–
COC(=O)c1cc2cc3c(c(O)c2c(=O)o1)OC1(CC3)CC2=C(O1)C(=O)c1c(O)c(OC)cc(OC)c1C2=O (stereo not given),-11.5% (inactive),–,–
[C-]#[N+][C@@]12C(=O)[C@@H]3[C@@H](O[C@@]4(C(=O)N(C)c5cccc1c54)C3(C)C)C(=O)[C@@]2(C)C=C,2.41% (inactive),–,–
O=c1cc(-c2ccc(O)c(O)c2)oc2cc(O[C@@H]3O[C@H](CO)[C@@H](O)[C@H](O)[C@H]3O)cc(O)c12,-18.9% (inactive),–,–
O=Cc1ccc2n1C[C@]1(OC2)O[C@H](CO)[C@@H](O)[C@@H]1O,4.62% (inactive),–,–
O=c1cc(-c2ccc(O)cc2)oc2cc(O)c([C@@H]3OC(CO)[C@H](O)[C@@H](O)[C@H]3O)c(O)c12 (stereo not given in full),-3.09% (inactive),–,–
COC(=O)c1cccc2oc(-c3cccc4oc(-c5c(C)cccc5O)nc34)nc12,-24.7% (inactive),–,–
CC[C@@H]1C[C@@]2(CC)OC(=O)[C@@]3(CC)[C@H](CC)[C@@H]1[C@@H]23,-7.87% (inactive),–,–
CC(C)=CCC/C(C)=C/Cc1cc([C@@H]2CC(=O)c3c(cc(O)c(CC=C(C)C)c3O)O2)ccc1O,1.87% (inactive),–,–
CC[C@H](C)[C@H]1NC(=O)[C@@H](NC(=O)C(C)C)[C@@H](C)OC(=O)[C@H](COC(=O)CNC(C)=O)NC(=O)[C@@H]([C@@H](C)O)NC(=O)[C@H](Cc2ccccc2)N(C)C(=O)[C@H](c2ccc(OC)cc2)NC1=O (Isobutyryl-T[d(aIle)][Phg(4-OMe)][NMeF][d(aThr)]S([Gly-Ac]); ester 1-C),-2.58% (inactive),–,–
O=C1CC(c2ccc(O)cc2)Oc2cc(O)ccc21 (stereo not given),-21.6% (inactive),–,–
CC(CCC[C@]1(C)C(=O)C=C[C@@]23C[C@]4(C)O[C@@H](C[C@@H]4[C@H]2O)C31)C(=O)O (stereo not given in full),3.19% (inactive),–,–
COc1cc(/C=C/C(=O)OC[C@@H](Cc2ccc(O)c(OC)c2)[C@@H](COC(=O)/C=C/c2ccc(O)c(OC)c2)Cc2ccc(O)c(OC)c2)ccc1O,–,10.6 µM (active),–
COc1cc2ccc(=O)oc2c(O)c1O[C@@H]1O[C@H](CO)[C@@H](O)[C@H](O)[C@H]1O,-10.9% [at 22.9 µM] (inactive),–,–
C/C=C/c1cc2c(c(=O)o1)C(=O)[C@@H](O)[C@H](C)O2,-3.09% (inactive),–,–
C=C1[C@@]2(C)CC3C4(C)CCC(O)C(C)(C)C4CCC3(C)[C@]1(C(=O)OC)C(=O)C(C)(O)C2=O (stereo not given in full),2.43% (inactive),–,–
C=C1CC[C@@H](Br)C(C)(C)[C@]12CC=C(C)C(=O)C2,–,–,inactive
C=CC(C)(C)C(=O)[C@@H](C)[C@@H]1CC[C@@](C)(C=C)O1,–,–,inactive
CC(C)[C@]12CC[C@@]3(C)[C@H](C)CC[C@H](O)[C@@]3(CC1)c1cc3c(cc12)[nH]c1ccccc13,–,–,inactive
